{
  "source": "PubChem BioAssay (Tox21)",
  "note": "Inconclusive results are not listed. Unmarked numbers belong to inactive results. Calls of active or inactive are those of the source. The call rests on the fitted dose curve; in most records, active means well fitted activation curve with a large enough effect in the repeat runs; inconclusive means weak or mixed curves; inactive means flat fitted curve, though single readings scatter. On the % scale 0 is the no-effect control and ±100 the full control effect; potency means the concentration at half of the fitted maximal effect.",
  "data": [
    {"experiment": "A CellTox Green Cytotoxicity Assay to monitor cytotoxicity in HEK293 cells - 8 hour (AID 1224884); further: nearly all actives have a fitted effect of over 35% in size", "settings": "CellTox Green fluorescence; series mostly up to 76.8 µM; cytotoxicity increase: at the top concentration", "source_text": "National Center for Advancing Translational Sciences [NCATS]\nNIH Chemical Genomics Center [NCGC]\nU.S. Environmental Protection Agency [EPA]\nNational Institutes of Environmental Health Sciences [NIEHS]\nNational Toxicology Program [NTP]\nCell-based models are critical for drug discovery. Determining the natural cytotoxic effects resulting from test compounds is an essential research activity. A CellTox Green Cytotoxicity Assay to monitor cytotoxicity in real time of continues cell culture during 40 hours of the compound treatment was used to screen Tox21 10K library compounds in Hek293 cells. CellTox Green Cytotoxicity Assay is a nonlytic, homogeneous, biofluorescent method to measure cytotoxicity in cell culture after experimental manipulation. The assay system uses a proprietary asymmetric cyanine dye that is excluded from viable cells but preferentially stains the dead cell's DNA. […] Viable cells produce no appreciable increases in fluorescence. Therefore, the fluorescence signal produced by the binding interaction with dead cell DNA is proportional to cytotoxicity.\nThe mixture of Hek293 cell suspension and reagents were dispensed at 600cells/6 ul/well in 1536-well tissue culture treated black solid bottom plates using a Multidrop dispenser. After the assay plates were incubated at a 37 C/5% CO2 incubator for 5 hours, 23 nL of compounds dissolved in DMSO, positive and negative controls was transferred to the assay plate by a pintool work station. The plates were incubated at 37 C for 40 hours. The fluorescence intensity were measured at 0h, 8h, 16h, 24h, 32h and 40h time points using ViewLux plate reader during compound treatment.", "values": [
      {"smiles": "CCCCCOC(=O)CCC", "cytotoxicity increase": "20.3%"},
      {"smiles": "CCCOC(=O)C(C)O", "note": "(stereo not given)", "cytotoxicity increase": "-17.4%"},
      {"smiles": "Cc1ccc(S(=O)(=O)O)c(C)c1", "cytotoxicity increase": "-5.8%"},
      {"smiles": "Cc1ccccc1N=O", "cytotoxicity increase": "-10.5%"},
      {"smiles": "Cc1c(I)c(=O)n(-c2ccccc2)n1C", "cytotoxicity increase": "4.05% [at 35.3 µM]"},
      {"smiles": "C=Cc1ccccn1", "cytotoxicity increase": "0.744%"},
      {"smiles": "O=C(O)c1ccc(Cl)cc1Cl", "cytotoxicity increase": "0.561%"},
      {"smiles": "O=S(=O)(O)c1cc(O)c2ccc(Nc3ccccc3)cc2c1", "cytotoxicity increase": "2.29%"},
      {"smiles": "CC(C)CC(C)CC(C)CC(C)COC(=O)c1ccccc1C(=O)OCC(C)CC(C)CC(C)CC(C)C", "note": "(stereo not given)", "cytotoxicity increase": "8.09%"},
      {"smiles": "Nc1cccc(O)c1", "cytotoxicity increase": "-10.6%"},
      {"smiles": "N[C@@H](COP(=O)(O)O)C(=O)O", "cytotoxicity increase": "-2.54% [at 15.8 µM]"},
      {"smiles": "CCCCCCCCCCl", "cytotoxicity increase": "3.03%"},
      {"smiles": "CN1CCN(CC(=O)N2c3ccccc3C(=O)Nc3cccnc32)CC1", "cytotoxicity increase": "-1.13% [at 6.97 µM]"},
      {"smiles": "C=C1CC/C=C(\\C)CC[C@@H]2[C@@H]1CC2(C)C", "cytotoxicity increase": "3.37%"},
      {"smiles": "Cc1cccc(OCC(O)CNC(C)(C)C)c1C", "note": "(stereo not given)", "cytotoxicity increase": "0.445% [at 35.3 µM]"},
      {"smiles": "O=C(O)C(=O)Cc1ccccc1", "cytotoxicity increase": "-4.31%"},
      {"smiles": "CCCCCCN", "cytotoxicity increase": "-0.113%"},
      {"smiles": "Cc1nc2n(c(=O)c1CCN1CCC(c3noc4cc(F)ccc34)CC1)CCC[C@H]2O", "cytotoxicity increase": "2.15% [at 15.8 µM]"},
      {"smiles": "O=S(O)(O)=S", "cytotoxicity increase": "-1.12% [at 6.97 µM]"},
      {"smiles": "CC[C@H](C)C(=O)O[C@H]1C[C@H](O)C=C2C=C[C@H](C)[C@H](CC[C@@H](O)C[C@@H](O)CC(=O)O)[C@H]21", "cytotoxicity increase": "-7.38%"},
      {"smiles": "COc1ccc(S(=O)(=O)N2c3ccc(Cl)cc3[C@@](O)(c3ccccc3Cl)[C@H]2C(=O)N2CCC[C@@H]2C(N)=O)cc1OC", "cytotoxicity increase": "0.0815% [at 35.3 µM]"},
      {"smiles": "NS(=O)(=O)c1cc2c(cc1Cl)CN(C1CCCCC1)C2=O", "cytotoxicity increase": "-4.58% [at 35.3 µM]"},
      {"smiles": "COP(=O)(OC)OC(c1ccc(Cl)cc1)P(=O)(OC)OC", "note": "(stereo not given)", "cytotoxicity increase": "-0.795% [at 35.3 µM]"},
      {"smiles": "C=CCCCCCCCCCCCC", "cytotoxicity increase": "-3.01%"},
      {"smiles": "CC(C)CCCCOC(=O)c1ccccc1C(=O)OCCCCC(C)C", "cytotoxicity increase": "-7.54%"},
      {"smiles": "Cc1ccc(C=O)cc1C", "cytotoxicity increase": "-0.159%"},
      {"smiles": "O=C1CC(c2ccc(Cl)cc2)CC(=O)N1", "cytotoxicity increase": "2.86% [at 35.3 µM]"},
      {"smiles": "CC(=O)N[C@@H](CCC(=O)O)C(=O)O", "cytotoxicity increase": "-3.19% [at 35.3 µM]"},
      {"smiles": "CCn1ccc(NS(=O)(=O)c2ccc(N)cc2)nc1=O", "cytotoxicity increase": "3.42% [at 35.3 µM]"},
      {"smiles": "CCCCOCCOC(=O)COc1nc(Cl)c(Cl)cc1Cl", "Potency": "38.9 µM (active)"},
      {"smiles": "O=C1c2cccc3c2[C@H](CCC3)CN1[C@@H]1CN2CCC1CC2", "cytotoxicity increase": "2.82% [at 35.3 µM]"},
      {"smiles": "CCOC(=O)/C=C/c1ccccc1", "cytotoxicity increase": "-7.11%"},
      {"smiles": "COc1cc(C(=S)N2CCOCC2)cc(OC)c1OC", "cytotoxicity increase": "2.12% [at 35.3 µM]"},
      {"smiles": "CCOc1cc([N+](=O)[O-])c(OCC)cc1N1CCOCC1", "cytotoxicity increase": "-7.98%"},
      {"smiles": "C[C@@H](Oc1ccc(CNC(=O)c2cccnc2Oc2ccc3c(c2)OCO3)c(F)c1)C(=O)O", "cytotoxicity increase": "-2.17%"},
      {"smiles": "c1ccc2nccnc2c1", "cytotoxicity increase": "-0.331%"},
      {"smiles": "CCCCCCCCSCC", "cytotoxicity increase": "-2.7%"},
      {"smiles": "CCOC(=O)c1ncn2c1CN(C)C(=O)c1cc(F)ccc1-2", "cytotoxicity increase": "-1.86% [at 35.3 µM]"},
      {"smiles": "OCCCCC(O)CO", "note": "(stereo not given)", "cytotoxicity increase": "-16.3%"},
      {"smiles": "ClCCCl", "cytotoxicity increase": "-12.8%"}
    ]}
  ]
}
